{
  "source": "PubChem BioAssay AID651768",
  "about": "(National Center for Advancing Translational Sciences (NCATS), 2012)",
  "note": "The campaign covered roughly 360,000 compounds. About 1,700 (0.47%) were called active. Another 2% or so got no clear call; they are omitted. Shown is part of a subset that was picked to be rich in actives. Where a call stands in place of a potency, no number is given. Unmarked numbers belong to inactive results. Calls come from the whole dose curve; as a rule, active = well fitted inhibition curve with a large enough effect; inconclusive = small, poorly fitted or top-dose-only effect; inactive = no such curve, though single readings can be large or run the other way.",
  "data": [
    {"molecular_target": "Bifunctional 3'-5' exonuclease/ATP-dependent helicase WRN (Homo sapiens) (UniProt Q14191)", "sequence (Q14191 whole entry, looked up)": "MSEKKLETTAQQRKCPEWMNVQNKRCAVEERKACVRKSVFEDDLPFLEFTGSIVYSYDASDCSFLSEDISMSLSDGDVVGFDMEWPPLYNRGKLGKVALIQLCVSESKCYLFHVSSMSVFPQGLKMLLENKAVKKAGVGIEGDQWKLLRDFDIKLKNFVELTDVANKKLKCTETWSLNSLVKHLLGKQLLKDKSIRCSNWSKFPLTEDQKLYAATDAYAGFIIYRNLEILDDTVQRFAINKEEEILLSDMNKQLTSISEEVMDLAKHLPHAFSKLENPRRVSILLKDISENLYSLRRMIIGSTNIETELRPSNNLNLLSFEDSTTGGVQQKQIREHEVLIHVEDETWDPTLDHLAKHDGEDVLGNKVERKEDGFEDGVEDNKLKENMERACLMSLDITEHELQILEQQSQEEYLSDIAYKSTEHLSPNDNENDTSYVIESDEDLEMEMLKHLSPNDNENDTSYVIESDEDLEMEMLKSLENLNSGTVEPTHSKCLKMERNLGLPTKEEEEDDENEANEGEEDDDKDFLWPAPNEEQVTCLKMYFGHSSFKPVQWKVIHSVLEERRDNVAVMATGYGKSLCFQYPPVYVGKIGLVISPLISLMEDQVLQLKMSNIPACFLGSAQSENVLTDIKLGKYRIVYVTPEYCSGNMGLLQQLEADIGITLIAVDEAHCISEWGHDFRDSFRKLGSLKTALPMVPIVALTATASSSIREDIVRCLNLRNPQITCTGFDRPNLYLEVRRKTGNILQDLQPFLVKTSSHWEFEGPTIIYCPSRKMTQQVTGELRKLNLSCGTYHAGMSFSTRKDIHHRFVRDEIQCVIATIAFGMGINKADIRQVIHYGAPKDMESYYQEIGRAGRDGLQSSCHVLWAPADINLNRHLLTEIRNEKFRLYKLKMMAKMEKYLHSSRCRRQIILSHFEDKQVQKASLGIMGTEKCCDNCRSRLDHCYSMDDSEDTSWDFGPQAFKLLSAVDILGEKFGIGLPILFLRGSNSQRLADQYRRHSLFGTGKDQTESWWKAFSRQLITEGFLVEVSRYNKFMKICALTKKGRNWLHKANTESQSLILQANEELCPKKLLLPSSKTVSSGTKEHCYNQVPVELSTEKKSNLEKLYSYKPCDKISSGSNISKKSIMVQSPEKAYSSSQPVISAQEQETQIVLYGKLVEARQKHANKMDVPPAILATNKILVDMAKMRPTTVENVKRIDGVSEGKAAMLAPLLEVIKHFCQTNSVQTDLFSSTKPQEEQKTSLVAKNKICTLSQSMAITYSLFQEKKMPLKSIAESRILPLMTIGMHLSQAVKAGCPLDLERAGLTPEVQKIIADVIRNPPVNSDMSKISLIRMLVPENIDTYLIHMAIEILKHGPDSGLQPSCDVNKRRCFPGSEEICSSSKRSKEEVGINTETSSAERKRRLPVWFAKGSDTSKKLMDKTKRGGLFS", "assay": "qHTS for Inhibitors of WRN Helicase; note: nearly all actives have a fitted effect of over 55% in size; note: potency is the fitted concentration of half-maximal effect", "settings": "WRN helicase unwinding, fluorescent forked duplex, kinetic; series mostly up to 114 µM", "outline": "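WRN at 20 nM final was preincubated with compound for 15 min at room temperature; reaction started with 100 nM forked duplex oligonucleotide carrying fluorophore and quencher plus 2 mM ATP (final). Unwinding followed kinetically by red fluorescence (ex 525/em 598 nm).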", "values": [
      {"compound": "CN(C)c1ccc(CSc2ccccc2)cc1", "Potency": "inactive"},
      {"compound": "COCCN(Cc1cc2cc3c(cc2nc1Cl)OCO3)C(=O)c1cccc(C)c1", "Potency": "inactive"},
      {"compound": "N#C/C(=C\\C1=C(N2CCOCC2)C(=C\\c2ccccc2)/CC1)C(=O)Nc1ccccc1F", "Potency": "15 µM (active)"},
      {"compound": "COC(=O)C1=C(C(=O)OC)[C@@H]2N(C)c3ccccc3[C@@]23C[C@@H](C(=O)OC)N(C(=O)c2ccco2)C3=N1", "Potency": "inactive"},
      {"compound": "CCCCOCCCNC(=O)C[C@@H]1C[C@@]2(C(=O)OCC)CCCC=C2N(CCC2=CCCCC2)C1=O", "Potency": "inactive"},
      {"compound": "COc1cccc(/C=N/NC(=O)c2[nH]nc3c2CCc2ccccc2-3)c1O", "Potency": "25.1 µM (active)"},
      {"compound": "COc1ccc(CNC(=O)/C(C#N)=C/c2cccc(OC)c2OC)cc1", "Potency": "inactive"},
      {"compound": "CCN(CC)CCOc1ccc2c(c1)C(=NNC(=O)c1ccccn1)c1cc(OCCN(CC)CC)ccc1-2", "Potency": "35.5 µM (active)"},
      {"compound": "COc1ccc(NC(=O)COc2ccc(C(=O)OCC(=O)N(C)C3CCS(=O)(=O)C3)cc2OC)cc1", "note": "(stereo unspecified)", "Potency": "inactive"},
      {"compound": "CCC1(c2ccccc2)NC(=O)N(CC(=O)c2ccc3c(c2)OCO3)C1=O", "note": "(stereo unspecified)", "Potency": "inactive"},
      {"compound": "Cc1ccc(S(=O)(=O)N(c2cccc(C)c2)C2CCS(=O)(=O)C2)cc1", "note": "(stereo unspecified)", "Potency": "inactive"},
      {"compound": "COc1ccc(C(O)c2nc(-c3ccc(OC)nc3)cs2)cc1", "note": "(stereo unspecified)", "Potency": "inactive"},
      {"compound": "COC(=O)/C=C\\C(=O)Nc1cccc([N+](=O)[O-])c1", "Potency": "28.2 µM (active)"},
      {"compound": "O=C(c1ncn2c1c(=O)[nH]c1ccccc12)N1CCc2ccccc2C1", "Potency": "inactive"},
      {"compound": "COC(=O)C1=CN(c2c(C)cc(C)cc2C)C(N)=C(C#N)C1c1cccc(F)c1", "note": "(stereo unspecified)", "Potency": "inactive"},
      {"compound": "COc1ccc(C(C[N+](=O)[O-])n2nc(C)cc2C)cc1", "note": "(stereo unspecified)", "Potency": "39.8 µM (active)"},
      {"compound": "O=S(=O)(Nc1ccc(O)c2ccccc12)c1ccc(OC(F)(F)F)cc1", "Potency": "56.2 µM (active)"},
      {"compound": "O=C(Nc1ccccc1C(=O)NCCCn1ccnc1)c1ccc(Cl)cc1Cl", "Potency": "inactive"},
      {"compound": "Cc1ccc2c(NC(=O)C3CC3)cccc2n1", "Potency": "inactive"},
      {"compound": "CCCCCNC(=O)C1C(=O)Nc2ccccc2C(=O)N1C(C)(C)C", "note": "(stereo unspecified)", "Potency": "inactive"},
      {"compound": "O=C(CC[C@H]1O[C@@H](n2ccc(=O)[nH]c2=O)[C@H](O)[C@@H]1O)N[C@H](Cc1ccccc1)C(=O)NCCCN1CCCC1=O", "Potency": "inactive"},
      {"compound": "COc1ccc(NCc2nnc(SCc3ccccc3)n2-c2ccc(OC)cc2)cc1", "Potency": "inactive"},
      {"compound": "O=C(CSC(=S)N1CCOCC1)c1cc(Br)cc(Br)c1O", "Potency": "56.2 µM (active)"},
      {"compound": "CCC(CC)NC(=O)CSc1nnc(-c2c[nH]c3ccccc23)o1", "Potency": "inactive"},
      {"compound": "CCCC(NCC(=O)Nc1ccccc1C(=O)NC1CC1)c1ccccc1", "note": "(stereo unspecified)", "Potency": "inactive"},
      {"compound": "CCN1CCC(O)(/C=C/c2ccc(C)cc2)C(C(=O)/C=C/c2ccc(C)cc2)C1", "note": "(stereo unspecified)", "Potency": "14.1 µM (active)"},
      {"compound": "CC(C)C[C@H]1CNC(=S)N1C[C@H]1CCCN1C[C@H](Cc1ccc(O)cc1)N1C[C@H](Cc2ccc(O)cc2)N(CC2CCCCC2)C1=S", "Potency": "inactive"},
      {"compound": "N#Cc1ccc(-c2nc3c(Cl)cc(C(F)(F)F)cn3c2Cc2ccccc2C(F)(F)F)cc1", "Potency": "inactive"},
      {"compound": "COc1ccc(N(CC(=O)NCCSCc2cccc(Cl)c2)S(C)(=O)=O)cc1", "Potency": "inactive"},
      {"compound": "CCCCn1c(SCc2ncc(-c3ccccc3)o2)nc2cc(S(N)(=O)=O)ccc21", "Potency": "inactive"},
      {"compound": "CC(=O)NC(c1ccccc1)c1nc(-c2cccc(C(C)C)c2)cs1", "note": "(stereo unspecified)", "Potency": "inactive"},
      {"compound": "NC(=O)c1c(NC(=O)CSc2nnc(-c3ccco3)n2N)sc2c1CCCC2", "Potency": "50.1 µM (active)"},
      {"compound": "COC(=O)[C@]1(Cc2ccccc2)N[C@H](CN(C)S(=O)(=O)c2ccc(OC(F)(F)F)cc2)[C@@H]2C(=O)N(C)C(=O)[C@@H]21", "Potency": "inactive"},
      {"compound": "O=C(c1cc(C2CCCCN2S(=O)(=O)c2ccccc2)on1)N1CCOCC1", "note": "(stereo unspecified)", "Potency": "inactive"},
      {"compound": "O=C(CN1C(=O)c2cccc3cccc1c23)Nc1ccccc1", "activity change, negative = inhibition": "-0.0297% [at 11.6 µM]"},
      {"compound": "CCOc1cnc(C(=O)NNC(=O)c2ccccc2Br)o1", "Potency": "inactive"},
      {"compound": "CCOc1ccc(OCC)c(NC(=O)CCS(=O)(=O)c2ccc(C)cc2)c1", "Potency": "inactive"},
      {"compound": "O=C(NCc1ccncc1)C(=O)NCC1OCCN1S(=O)(=O)c1ccc(Br)cc1", "note": "(stereo unspecified)", "Potency": "inactive"},
      {"compound": "O=C(COc1ccccc1Cl)Nn1cnnc1", "Potency": "inactive"},
      {"compound": "CCOC(=O)[C@]12CCCC=C1N(CCC1=CCCCC1)C(=O)[C@H](CC(=O)NCCCCc1ccccc1)C2", "Potency": "inactive"},
      {"compound": "CCOc1ccc(CCN2C(=O)C(=O)N([C@@H](CC(C)C)CN3CCC[C@H]3CN3C(=O)C(=O)NC[C@@H]3Cc3ccccc3)C[C@@H]2CC(C)C)cc1", "Potency": "inactive"},
      {"compound": "O=C(NNc1c2ccccc2nc2ccccc12)c1cc2ccccc2cc1O", "Potency": "inactive"},
      {"compound": "CC(=O)Nc1cncc(-c2ccccc2CO)n1", "Potency": "inactive"},
      {"compound": "CCOC(=O)N1CCC(N2Cc3cccc(C(=O)Nc4ccc(S(=O)(=O)N(CC)CC)cc4)c3C2=O)CC1", "Potency": "inactive"},
      {"compound": "C/C=C(/C)C(=O)Nc1cccc(C2=NOC3(C2)C[C@@H](C(N)=O)N(C(=O)C2(C)CC2)C3)c1", "note": "(stereo partly specified)", "Potency": "inactive"},
      {"compound": "Cc1ccc(C2(c3ccc(C)cc3)NC(=O)N(Cc3c(C)noc3C)C2=O)cc1", "Potency": "inactive"}
    ]}
  ]
}
